Compound activity (PubChem BioAssay)
Only some compounds are listed: those with a hit (about 4.2% of all), similar ones and a draw of the others.
FXN GAA850 act – FXN promoter activators, primary screen, cell-based, luciferase luminescence, HEK293 lucGAA850. activation, % at 6 µM. HEK293 lucGAA850 FXN promoter luciferase reporter, 24 h; percent of 10 µM SAHA response. hit rate 0.56% among 360,000;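 active = activation above the average of all compounds screened plus 3 SD, cutoff fixed separately per campaign, cut at about 7.5% in these data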;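 also: 0% = DMSO wells and 100% = 10 µM SAHA wells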
AHR act – AHR activators, primary screen, cell-based, luminescence, luciferase reporter, human | AHR-responsive luciferase reporter cells | hit rate 2.5% among 320,000 | Aryl hydrocarbon receptor (Homo sapiens), P35869 | activation, % at 5 µM; in the data active = activation above about 47%;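 also: 0% = vehicle wells and 100% = reference agonist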
MITF TRPM1 HTS – activators of MITF-driven TRPM1 promoter reporter, primary screen, cell-based, SK-MEL-5, luciferase, single point; SK-MEL-5 TRPM1-promoter luciferase, 24 h; % of positive control, neutral wells = 0; activation, % at 12.5 µM; hit rate 0.75% among 300,000; AID 588334, 2011;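 active = mean activation of at least 80% with every replicate also reaching 80%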;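 also: 0% = neutral control wells and 100% = parthenolide positive control wells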
Wnt bcat act – Wnt/beta-catenin pathway activators, primary screen, cell-based, plate reader, single point. Wnt/beta-catenin reporter cell assay, activator. activation, % at 9.35 µM. hit rate 1.2% among 300,000. AID 743398, 2014; in the data active = activation above about 30%, passing the limit was not always enough;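 also: 0% = neutral control wells and 100% = positive control wells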
esBAF inh – Bmi1 luciferase reporter increase in mESCs, primary screen, esBAF inhibitor project, mouse ES cells, Bmi1 luciferase knock-in, single point; AID 602393, 2012; reporter increase, % at 12.5 µM; hit rate 2% among 350,000; 24 h; 100% = twice the neutral-well signal; in the data active = activation above about 40%;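 also: 0% = median of the plate's neutral control wells and 100% = double that signal; a rise in the Bmi1 reporter signal indicates esBAF inhibition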
AHR act cf – AHR activators, confirmation, cell-based, luminescence, luciferase reporter, human. shares compounds with AHR act. human cells, AHR-responsive luciferase reporter. activation, % at 9 µM. hit rate 87% among 2,300. AID 2845, 2010; in the data active = activation above about 49%;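 also: HepG2 hepatoma cells carrying a DRE-driven firefly luciferase reporter; 0% = vehicle wells and 100% = reference agonist wells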
PXR act counter – human PXR activators, counter-screen for AHR activator project, cell-based, luciferase luminescence. shares compounds with AHR act. cell-based PXR reporter. activation, % at 11.6 µM. hit rate 88% among 2,300; in the data active = activation above about 11%;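 also: human hepatoma DPX-2 cells expressing full-length human PXR; 0% = DMSO and 100% = reference agonist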
An asterisk follows results filed as active.

What do the screens show for `COc1ccccc1CN1C[C@H](C)[C@@H](OC)CN(C)C(=O)c2ccc(NC(C)=O)cc2OC[C@H]1C`?
esBAF inh: -2

How did C[C@H](CO)N1C[C@H](C)[C@@H](CN(C)CC2CC2)Oc2ccc(NC(=O)Cc3cn(C)c4ccccc34)cc2CC1=O do in these assays?
esBAF inh: -4

Results for Oc1ccccc1C=NN=CC=Cc1ccccc1 ?
FXN GAA850 act: 2; MITF TRPM1 HTS: 46; Wnt bcat act: -3

How did Cc1cnc(C(=O)Nc2ccc(C(=O)N3CCCCC3)cc2)cn1 do in these assays?
FXN GAA850 act: 1; AHR act: -2; MITF TRPM1 HTS: -2; Wnt bcat act: 1; esBAF inh: -5

Results for Nc1c(Cl)cc(-c2csc(N3CCCC3c3nc4cc(Cl)c(N5CCCCC5)cc4n3CCCO)n2)cc1Cl (stereo unspecified) ?
FXN GAA850 act: 3; AHR act: 86*; MITF TRPM1 HTS: -15; Wnt bcat act: -9; esBAF inh: 4; AHR act cf: 86*; PXR act counter: 197*

How did Cc1ccnc(Nc2nc(-c3ccc(Cl)cc3)cs2)c1 do in these assays?
FXN GAA850 act: 3; AHR act: 137*; MITF TRPM1 HTS: 13; Wnt bcat act: 6; esBAF inh: 67*; AHR act cf: 97*; PXR act counter: 32*

Results for Cc1nc(-c2ccccc2)nc2n[nH]c(N)c12 ?
FXN GAA850 act: 2; AHR act: 112*; Wnt bcat act: 0; esBAF inh: 10; AHR act cf: 138*; PXR act counter: 9

Results for CN(C)CCCNC(=O)C[C@@H]1C=C[C@H](NS(=O)(=O)c2ccc(F)cc2)[C@H](CO)O1 ?
esBAF inh: -2

Results for Fc1ccc(-[n+]2nc(Nc3ccccc3)sc2-c2cccc(Cl)c2Cl)cc1 ?
FXN GAA850 act: -2; AHR act: 113*; MITF TRPM1 HTS: -4; Wnt bcat act: 1; esBAF inh: 6; AHR act cf: 11; PXR act counter: 92*

How did Cc1ccccc1C(=O)Nc1ccc2c(c1)C(=O)NC2=O do in these assays?
FXN GAA850 act: -1; AHR act: 10; Wnt bcat act: 1; esBAF inh: -2

Results for C=CCn1c(C)csc1=Nc1ccccc1C ?
FXN GAA850 act: 5; AHR act: 1; MITF TRPM1 HTS: 38; Wnt bcat act: 4; esBAF inh: 17

Results for O=c1[nH]c2ccccc2c2nc3ccccn3c12 ?
FXN GAA850 act: 5; AHR act: 91*; Wnt bcat act: -4; esBAF inh: 49*; AHR act cf: 117*; PXR act counter: 19*

What do the screens show for `CN1CCc2c(sc3c2C(=O)NC(c2cccs2)N3)C1` (stereo unspecified)?
FXN GAA850 act: 5; AHR act: 85*; MITF TRPM1 HTS: 40; Wnt bcat act: 15; esBAF inh: 34; AHR act cf: 92*; PXR act counter: 37*

Results for COc1cccc(-c2ccc3n(c2=O)C[C@@H]2[C@@H](CO)[C@H](C(=O)NC4CCCC4)N[C@H]32)c1 ?
esBAF inh: -1

What do the screens show for `COc1cccc(-c2noc(-c3cccnc3)n2)c1`?
FXN GAA850 act: 4; AHR act: 85*; MITF TRPM1 HTS: 35; AHR act cf: 134*; PXR act counter: 6

How did O=[N+]([O-])c1cccnc1NCCc1c[nH]c2ccccc12 do in these assays?
FXN GAA850 act: 2; AHR act: 24; MITF TRPM1 HTS: 64; Wnt bcat act: 30; esBAF inh: inconclusive

Results for CO[C@@H]1CN(C)C(=O)c2ccc(NS(C)(=O)=O)cc2OC[C@@H](C)N(CC2CCOCC2)C[C@@H]1C ?
esBAF inh: 0
